In the library only some 7.1% were active in any assay of this set; here they are far more common.
SW480 rerep – DNA re-replication induction in SW480 cells; SW480 DNA re-replication, Hoechst DNA content imaging, 48 h; Potency, µM (series often up to 46.1 µM), for the others: top-dose re-replication activation, actives largely listed as activators; actives 1.8% (n = 340,000); also: % of control where 0% means no effect; nearly all actives have a fitted effect of over 55% in size
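Quantitative HTS format with DMSO vehicle controls; 48 hr drug incubation at 37 C, then 40 min Hoechst staining and scanning imager measurement at 405 nm excitation.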
ELG1 genotoxic – induces genotoxicity in HEK293T cells with luciferase-tagged ELG1 | HEK293T ELG1-luciferase reporter, luminescence, 16 h | Potency, µM (highest dose often 46 µM), without a hit: at the top dose activity change, positive = activation, actives largely listed as activators | AID 504466 | actives 1.3% (n = 330,000); also: % of control where 0% means no effect; nearly all actives have a fitted effect of over 60% in size
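Step 1: seed 2,000 HEK293T ELG1-luciferase cells per well. Step 2: add compound or DMSO, incubate 16 hr at 37 °C. Step 3: ONE-Glo, 30 min at room temperature, read luminescence.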
p53 reactivation – mutant p53 re-activation in reporter cells; H1299 p53-A138V BP100-luciferase reporter, luminescence, 24 h; Potency, µM (top dose mostly 92.2 µM), for inactives: at the top dose activity change, positive = activation, most hits filed as activators; actives 0.063% (n = 320,000); also: % of control where 0% means no effect; nearly all actives have a fitted effect of over 45% in size
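H1299 (p53-null), stable ts p53-A138V + BP100-Luc; 1000 cells/well, Opti-MEM/10% FBS; cpd 4 pt, 1:5; 24 h, 37 deg C, 5% CO2; detection reagent 10 min RT; luminescence.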
ELG1 repair inh – inhibitors of ELG1-dependent DNA repair in HEK293T cells; HEK293T ELG1-luciferase reporter, luminescence, 16 h; DNA damage induced by 5-fluorouridine; actives 2.3% (n = 330,000); Potency, µM (doses to about 46.1 µM), for inactives: top-dose activity change, negative = inhibition, most hits filed as inhibitors; also: % is scaled to controls: 0 for no effect and ±100 for the full control effect; nearly all actives have a fitted effect of over 55% in size
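In this reporter screen, reduction of luminescence relative to DMSO vehicle indicated activity. Compounds and 5-fluorouridine were added together to 2,000 cells per well, incubated for 16 hr at 37 °C, then developed with ONE-Glo.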
MCF10A rerep – inducers of DNA re-replication in MCF 10A breast cells; MCF 10A DNA re-replication, Hoechst nuclear intensity, 48 h; Potency, µM (top dose mostly 46.1 µM), for the others: at the highest dose activity, positive = re-replication, most hits filed as activators; actives 2.9% (n = 350,000); also: % of control where 0% means no effect; nearly all actives have a fitted effect of over 50% in size
A-T KAP1 phos – potential ataxia-telangiectasia treatments restoring KAP-1 phosphorylation | F2112 A-T fibroblasts, KAP-1 phosphorylation AlphaLISA; neocarzinostatin DNA damage 30 min before lysis | Potency, µM (top dose mostly 57.5 µM), inactives show top-dose activation, most hits filed as activators | actives 0.19% (n = 320,000) | AID 485349; also: % of control where 0% means no effect; nearly all actives have a fitted effect of over 45% in size
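hTERT-immortalized A-T patient fibroblasts (F2112), 500 cells/well in OPTI-MEM, 1% FBS, got compounds for 60 min, then NCS for 30 min at 37C. Lysates were then assayed for phospho-KAP-1 by AlphaLISA (anti-pKAP1 donor, anti-KAP1 acceptor beads), 6 hr at 25C.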
Active calls of the source: *; ? = inconclusive; / = not tested or not shown; [ ] = dose if it differs, or a comment. Calls follow the shape of the dose curve; as a rule, active = well fitted curve in the direction sought with a large enough effect; inconclusive = small, poorly fitted or top-dose-only effect, or another doubt; inactive = no such curve, though single readings can be large; an effect the other way counts as inactive or inconclusive. Potency is read from the fitted curve at half-maximal effect.

SMILES	SW480 rerep	ELG1 genotoxic	p53 reactivation	ELG1 repair inh	MCF10A rerep	A-T KAP1 phos
Cc1ccc(S(=O)(=O)N/N=C/c2ccc(C#N)cc2)cc1	-7.2%	-0.2%	-0.9%	-16.3%	6.3%	0.0%
Cc1cc(C)n2nc3nc(N4CCCC4)nc(-c4ccccc4)c3c2n1	?	-0.4%	-14.5%	10.3µM*	?	5.7%
CCOC(=O)c1sc(NC(C)=O)nc1C	-2.1%	3.5%	4.7%	1.4%	19.9%	3.3%
N#C/C(=C(/O)c1cc2ccccc2o1)c1nc2ccccc2s1	?	2.5%	11.0%	18.2%	8.2µM*	-19.9%
COc1ccc(-n2c(=S)[nH]c3ccccc3c2=S)cc1	4.8%	-5.8%	0.8%	-3.0%	13.2%	2.82µM*
COc1ccc2c(c1)O[C@H](c1ccc3c(c1)OCO3)[C@@H](OC(=O)Nc1cc(OC)c(OC)c(OC)c1)C2=O	11.6µM*	16.7%	3.6%	?	?	17.3%
CCCCN(CC)CCCNC(=O)c1ccc2c(c1)N(CC)C(=O)c1ccccc1S2(=O)=O	-1.2%	-0.2%	2.3%	26.7%	0.1%	-4.5%
N#C/C(=C\c1ccc(-c2ccccc2)cc1)c1nc(-c2ccco2)cs1	1.0%	?	10.1%	?	23.1µM*	3.1%
NS(=O)(=O)c1ccc(N2N=C(c3ccc(Br)cc3)CC2c2ccc(F)cc2)cc1 (stereo not given)	?	-5.9%	-14.9%	?	1.84µM*	39.8µM*
COc1ccc(CNC(=O)N[C@@H](CC(C)C)C(=O)O)cc1OC	-0.6%	2.3%	-3.0%	5.0%	-13.2%	?
Cc1nn(-c2ccccc2)c(C)c1/C=N/NC(=O)c1cc(C23CC4CC(CC(C4)C2)C3)[nH]n1	19.6%	-12.6%	-7.6%	16.4µM*	2.59µM*	-6.6%
CN(C)C(=S)c1ccccc1	-13.3%	-1.8%	0.9%	-1.3%	0.6%	-5.0%
Cc1cnc(C(=O)OCc2nc3ccccc3o2)cn1	5.4%	0.8%	5.4%	-3.7%	?	4.5%
COc1ccccc1N(C)S(=O)(=O)c1ccc(C(=O)Nc2ccc(N3CCOCC3)cc2)cc1	-7.5%[1.84 µM]	-11.4%	-3.2%	23.1µM*	-20.8%	-3.8%
CC(=O)OCC(=O)Nc1ccc(N=Nc2ccccc2)cc1	-0.3%	23.1µM*	?	?	7.3%	-0.1%
CCC(C)c1ccc(-c2cc(C(=O)OCC(=O)Nc3cc(C)on3)c3ccccc3n2)cc1 (stereo not given)	0.8%	1.84µM*	11.0%	?	?	5.8%
CCOC(=O)c1sc2nc3c(SCC(=O)O)cc(C(=O)c4cc(F)ccc4O)cn3c(=O)c2c1C	-0.9%	4.5%	12.0%	24.0%	3.26µM*	3.2%
CC1(c2ccccc2)NC(=O)N(CC(=O)N2CCN(S(=O)(=O)c3c(F)cccc3F)CC2)C1=O (stereo not given)	3.3%	-1.4%	1.0%	-9.6%	-1.3%	-2.2%
CCCc1ccc(OCc2ccc(C(=O)N/N=C/c3cccnc3)o2)cc1	0.8%	0.82µM*	7.3%	?	3.7%	2.9%
O=C(c1ccc(CSc2nc3ccncc3[nH]2)cc1)N1CCCCCC1	1.8%	?	?	?	5.3%	-13.5%
Cc1c(N(C)C(=O)COc2ccc3ccccc3c2)c(=O)n(-c2ccccc2)n1C	3.8%	1.1%	-3.5%	0.8%	-4.0%	-1.7%
COc1ccc(S[C@@H](CCN2CC[C@H](NC(=O)OCc3ccccc3)CCC2=O)c2ccccc2)cc1	?	-4.5%	10.8%	18.3µM*	?	-11.9%
CCc1cccc2c(C(=O)COC(=O)c3c(C)noc3C)c[nH]c12	?	2.2%	-7.1%	10.2%	23.1µM*	27.6%
COc1ccc(NC(=O)/C=C/c2cccc(C(F)(F)F)c2)cn1	7.5%	-22.2%	-12.3%	18.3µM*	5.9%	-0.3%
C=CCNS(=O)(=O)c1cc2c3c(c1)CCN3C(=O)CC2	-1.8%	0.0%	-3.3%	?	7.4%	17.2%
SMILES	SW480 rerep	ELG1 genotoxic	p53 reactivation	ELG1 repair inh	MCF10A rerep	A-T KAP1 phos
Cc1ccc(C(=O)O/N=C(\N)Cc2ccc([N+](=O)[O-])cc2)c(Cl)c1	?	3.5%	-8.6%	?	18.4µM*	-2.7%
Cc1cc(C)c2c(c1)/C(=N\N=c1\sc3ccccc3n1C)C(=O)N2	-0.8%	2.2%	1.9%	-4.9%	0.0%	-9.1%
COc1ccccc1N(C)S(=O)(=O)c1ccc(C(=O)Nc2nccs2)cc1	-9.2%	-8.7%	-2.0%	?	9.9%	3.6%
CCCCCN(C(=O)CSc1n[nH]c(-c2ccc(C)cc2)n1)c1c(N)n(CCCC)c(=O)[nH]c1=O	?	8.6%	23.4%	?	17.1%	-3.4%
Cc1ccc(-n2cccn2)c(CN2CCCC(C(=O)c3sccc3C)C2)c1 (stereo not given)	?	-14.0%	-2.9%	16.4µM*	26.1%	6.4%
COc1ccc(O)c(C2=Nc3ccccc3N=C(c3ccccc3)C2)c1	?	-12.4%	11.0%	?	13.7%	15.5%
CCN(CC)c1ccc2cc(NC(=O)CCC(=O)O)c(=O)oc2c1	17.4%	-11.6%	-20.3%	-0.3%	11.4%	?
CCOC(=O)CC(=O)CSc1nc(CC)c(C)cc1C#N	23.1µM*	3.8%	1.6%	?	0.0%	4.2%
C#CCOc1ccc2c(C)cc(=O)oc2c1	6.9%	5.0%	-0.2%	22.2%	-9.7%	-0.1%
Nc1nc(N)nc(-c2cccc(Cl)c2Cl)n1	-8.1%	7.4%	1.5%	?	13.7%	7.7%
Cc1occc1C(=O)N1CCN(S(=O)(=O)c2ccccc2)CC1	-4.3%	-6.6%	14.8%	13.2%	-4.2%	9.8%
NC(=O)N/N=C/c1cn(-c2ccccc2)nc1-c1cccnc1	-11.2%	6.2%	3.5%	16.5%	-0.4%	-2.4%
Cc1ccsc1C(=O)NCCC(c1ccccc1)c1ccccc1	7.4%	-0.5%	-8.4%	-4.8%	?	5.3%
CN1CCN(c2ccc([N+](=O)[O-])cc2C(=O)c2ccc(Br)cc2)CC1	3.66µM*	-2.8%	-2.2%	-29.4%	?	-0.8%
CCN(CC)S(=O)(=O)c1ccc2c(c1)nc(SCC(=O)N1CCCCCC1)n2-c1ccc(OC)cc1	5.8%	-0.9%	-6.4%	5.17µM*	?	1.2%
CCN1C(=O)/C(=C2/C(=O)N3c4c(cc(OC(C)=O)cc42)C(C)=CC3(C)C)SC1=S	-6.0%	-1.8%	-3.2%	4.8%	20.5%	-12.2%
Cc1nc(-c2ccc(NC(=O)c3ccc(Br)o3)cc2)cs1	-4.0%	2.91µM*	19.9%	?	8.1%	-5.5%
COc1ccc(-c2ccc(-c3cc(=O)oc4cc(OC)c(OC)c(OC)c34)cc2)cc1F	-16.2%	3.7%	8.4%	?	?	7.3%[11.5 µM]

Source: PubChem BioAssay (National Center for Advancing Translational Sciences (NCATS))
